Among the test systems are 786-0 renal; MALME-3M melanoma; MDA-MB-231 breast; SF-268 CNS; SF-295 CNS; UACC-257 melanoma; U251 CNS; PC-3 prostate; UACC-62 melanoma; SK-MEL-2 melanoma; SN12C renal; UO-31 renal; TK-10 renal; ACHN renal; A498 renal; OVCAR-5 ovarian; OVCAR-3 ovarian; HS 578T breast; NCI/ADR-RES ovarian; BT-549 breast.
Holding throughout (experiment): NCI-60 one-dose screen, 48 h (100 = growth as untreated, 0 = no growth, -100 = all killed)
What all share (conditions): 10 µM

This is part of a sample that, as a whole, favours compounds with a hit. Of some 83,000 tested, about 20% had one in any assay.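 Results are percent growth after 48 hours of single-concentration exposure. 100 means growth as in untreated cells, lower positive values show inhibition; negative values down to -100 show cell death.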 A number with no mark means an inactive call. Active and inactive are the calls of the source. The calls were made as follows: active = growth percent below 10; inactive = the rest.

`Cn1cc(/C=C(/SS/C(=C/c2cn(C)c3cccc(C(=O)O)c23)C(=O)O)C(=O)O)c2c(C(=O)O)cccc21`: the growth is 104% with 786-0 renal; 97.9% in the assay with MALME-3M melanoma; 102% in the assay with MDA-MB-231 breast; 101% in the assay with SF-268 CNS; 105% with SF-295 CNS; 104% with UACC-257 melanoma. The growth was 99.6% in the assay on U251 CNS; 97.2% in the assay on PC-3 prostate; 92.3% in the assay with UACC-62 melanoma; 106% with SK-MEL-2 melanoma; 99% in the assay with SN12C renal; 88.1% in the assay with UO-31 renal. Besides, the growth with TK-10 renal was 93%; in the assay on ACHN renal it was 110%; in the assay with A498 renal, 109%; in the assay on OVCAR-5 ovarian, 105%; with OVCAR-3 ovarian, 109%; in the assay with HS 578T breast, 108%. For the same molecule, the growth in the assay on NCI/ADR-RES ovarian was 93.4%; with BT-549 breast, 114%.
For `O=C1NC(=S)S/C1=C\c1cn(-c2ccccc2)nc1-c1ccc([N+](=O)[O-])cc1`, the growth was 17.9% in the assay with 786-0 renal; -5.53% (active) in the assay with MALME-3M melanoma; 24.7% in the assay on MDA-MB-231 breast; 42.7% in the assay on SF-268 CNS; 5.23% (active) in the assay on SF-295 CNS; -10.5% (active) with UACC-257 melanoma. Further, the growth with U251 CNS is 9.35% (active); with PC-3 prostate, 11.2%; with UACC-62 melanoma it was 8.03% (active); in the assay on SK-MEL-2 melanoma, -29.2% (active); in the assay with SN12C renal, 14.9%; in the assay on UO-31 renal it was 14%. For the same molecule, the growth in the assay on TK-10 renal was 19.3%; in the assay with ACHN renal, 12.6%; in the assay with A498 renal, -2.74% (active); in the assay on OVCAR-5 ovarian it was 48.5%; with OVCAR-3 ovarian it was 21.7%; in the assay on HS 578T breast, 30.1%. For the same molecule, the growth is 13.6% in the assay with NCI/ADR-RES ovarian and -16% (active) in the assay with BT-549 breast.
As to `COc1ccc(C(=O)COc2ccc(NC(=O)Nc3ccc(Cl)c(C(F)(F)F)c3)cc2)cc1`, the growth in the assay with 786-0 renal is 25.2%; in the assay on MALME-3M melanoma it was 31.3%; in the assay on MDA-MB-231 breast, 35.3%; in the assay with SF-268 CNS, 37.9%; in the assay on SF-295 CNS, 5.9% (active); in the assay on UACC-257 melanoma, 11.8%. Also, the growth in the assay with U251 CNS was 24.3%; in the assay with PC-3 prostate, 8.96% (active); with UACC-62 melanoma it was 7.25% (active); in the assay with SK-MEL-2 melanoma, -6.77% (active); in the assay with SN12C renal it was 40.9%; with UO-31 renal, 33.3%. The growth in the assay with TK-10 renal is 46.8%; in the assay with ACHN renal it was 17.9%; in the assay on A498 renal, 60.8%; in the assay on OVCAR-5 ovarian it was 67.7%; in the assay on OVCAR-3 ovarian, 28.3%; with HS 578T breast, 53.4%. The growth with NCI/ADR-RES ovarian is 17.7%; in the assay with BT-549 breast, 38%.
As for `COc1ccc(C2c3sc4ccc(C)cc4c3Oc3nc(N)nc(N)c32)cc1` (stereo not given), the growth with 786-0 renal was 102%; in the assay on MALME-3M melanoma it was 85.3%; in the assay with MDA-MB-231 breast, 89.3%; in the assay on SF-268 CNS, 88.6%; in the assay on SF-295 CNS, 102%; with UACC-257 melanoma it was 94.9%. The growth with U251 CNS was 83.1%; in the assay with PC-3 prostate, 79.8%; with UACC-62 melanoma, 63.4%; in the assay on SK-MEL-2 melanoma, 96%; with SN12C renal, 91.4%; with UO-31 renal, 60.5%. Besides, the growth was 125% in the assay with TK-10 renal; 94.4% with ACHN renal; 113% in the assay with A498 renal; 96.2% in the assay with OVCAR-5 ovarian; 96.8% in the assay with OVCAR-3 ovarian; 78.8% with HS 578T breast. In addition, the values for the growth in the assay with NCI/ADR-RES ovarian and in the assay with BT-549 breast were 85.1% and 84.5%, respectively.
Take `Cc1ccc2sc3c(c2c1)Oc1nc[nH]c(=O)c1C3c1cccc(F)c1` (stereo not given): the growth was 102% in the assay on 786-0 renal; 98.7% in the assay with MALME-3M melanoma; 91.1% with MDA-MB-231 breast; 104% in the assay on SF-268 CNS; 109% in the assay with SF-295 CNS; 101% in the assay with UACC-257 melanoma. In addition, the growth with U251 CNS is 97.1%; in the assay on PC-3 prostate, 85.7%; in the assay with UACC-62 melanoma, 74.5%; in the assay with SK-MEL-2 melanoma, 102%; in the assay with SN12C renal, 89.5%; in the assay with UO-31 renal, 66.3%. The growth is 154% in the assay on TK-10 renal; 97% in the assay with ACHN renal; 129% with A498 renal; 108% in the assay with OVCAR-5 ovarian; 114% in the assay on OVCAR-3 ovarian; 94.4% in the assay on HS 578T breast. Moreover, the figures for the growth with NCI/ADR-RES ovarian and in the assay on BT-549 breast were 100% and 95.5%, respectively.
Take `Cn1cc(-c2nnc(N)nc2-c2c[nH]c3ccccc23)c2cc(Br)cnc21`: the growth in the assay with 786-0 renal is 40.1%; with MALME-3M melanoma, 45.9%; in the assay with MDA-MB-231 breast, 54.8%; with SF-268 CNS, 57.4%; with SF-295 CNS it was 37.2%; in the assay on UACC-257 melanoma, 73%. Besides, the growth in the assay with U251 CNS was 45.5%; in the assay with PC-3 prostate, 45.7%; in the assay with UACC-62 melanoma it was 24.3%; in the assay on SK-MEL-2 melanoma it was 46.2%; with SN12C renal it was 56.1%; in the assay on UO-31 renal, 24.7%. Moreover, the growth with TK-10 renal is 61.4%; in the assay on ACHN renal it was 39.7%; in the assay on A498 renal, 81.9%; in the assay with OVCAR-5 ovarian, 94.3%; in the assay with OVCAR-3 ovarian, 65.1%; in the assay with HS 578T breast, 77.3%. The growth in the assay on NCI/ADR-RES ovarian is -5.86% (active); in the assay on BT-549 breast, 17%.
As to `COc1ccc(C2c3sc4ccc(C)cc4c3Oc3nc[nH]c(=O)c32)cc1` (stereo not given), the growth with 786-0 renal was 103%; in the assay on MALME-3M melanoma it was 84.8%; in the assay on MDA-MB-231 breast, 83.6%; in the assay with SF-268 CNS it was 89.7%; in the assay on SF-295 CNS it was 107%; in the assay on UACC-257 melanoma, 88.2%. Also, the growth with U251 CNS is 73.5%; in the assay with PC-3 prostate it was 74.9%; in the assay with UACC-62 melanoma it was 59.2%; with SK-MEL-2 melanoma, 68.8%; in the assay on SN12C renal, 91.7%; in the assay on UO-31 renal, 64.5%. Moreover, the growth is 137% with TK-10 renal; 106% in the assay on ACHN renal; 119% in the assay on A498 renal; 113% with OVCAR-5 ovarian; 89% in the assay with OVCAR-3 ovarian; 78.5% in the assay on HS 578T breast. The growth with NCI/ADR-RES ovarian was 65.4%; with BT-549 breast, 77.9%.

The values above are taken from PubChem BioAssay (NCI).
